Results: PubChem BioAssay AID504608 (National Center for Advancing Translational Sciences (NCATS), 2011)
“And” between values parts separate entries of the source, which are not always exact repeats. Equal values may be shown once. The source made the active and inactive calls. Calls follow the shape of the dose curve; as a rule, active = well fitted inhibition curve with a large enough effect; inconclusive = small, poorly fitted or top-dose-only effect; inactive = flat fitted curve, though single readings scatter.

Assay: Quantitative high throughput screen for delayed death inhibitors of the malarial parasite plastid, 48 hour incubation.
Conditions: P. falciparum in erythrocytes, luciferase growth
From the text: NIH Molecular Libraries Probe Production Network [MLPCN] NIH Chemical Genomics Center [NCGC] MLPCN Grant: R21 NS059500 Assay Provider: David Fidock and Eric Ekland, Columbia University The goal of this screen is to discover new antimalarial compounds that act by inhibiting the development of the apicoplast in the malarial parasite Plasmodium falciparum. The biochemical processes that make this organelle essential for erythrocytic stage parasites are not well understood. However, antibiotics, such as azithromycin and tetracycline, which target the apicoplast translational machinery, have a potent antimalarial effect. […] We have developed a cell-based assay that measures parasite growth based on the expression of an integrated copy of a firefly luciferase reporter. To detect small molecules that cause this 'delayed death' phenotype, erythrocytes infected with the luciferase-expressing parasites were incubated with compounds for either one or two generations, corresponding to 48 and 96 hours, respectively. Compounds that inhibit parasite growth in the second generation, but not the first, should be enriched in antimalarials that target the apicoplast. Growth inhibition is detected by a decrease in luciferase activity
Four microliters of culture medium (RPMI 1640 with 0.5% w/v Albumax (GIBCO), 24 mM sodium bicarbonate and 10 ug/mL gentamycin) were dispensed by a Multi-drop Combi into white solid 1536-well plates (Grenier) and 23 nL compound was added by a pin tool. Four microliters of infected erythrocytes (2% hematocrit, 0.1% parasitemia final concentration) in culture medium were dispensed and the plates incubated for 48 hours at 37 C in 5% CO2. Two microliters of luciferase detection reagent was added and luminescence was detected by a ViewLux (PerkinElmer) reader

Row | SMILES | Potency
1 | COCCOCOC[C@H](C)N1C[C@@H](C)[C@H](CN(C)S(=O)(=O)c2ccc(F)cc2)OCCCC[C@H](C)Oc2ccc(NC(=O)Nc3ccccc3)cc2C1=O | 11.3 nM (active)
2 | C[C@@H]1CN([C@@H](C)COC(C)(C)C)C(=O)c2cc(NC(=O)Nc3ccccc3)ccc2O[C@@H](C)CCCCO[C@H]1CN(C)S(=O)(=O)c1ccc(F)cc1 | 1.3 nM (active)
3 | COc1ccc(COC[C@H](C)N2C[C@@H](C)[C@H](CN(C)Cc3ccc(OC)cc3)OCCCC[C@H](C)Oc3ccc(NC(=O)Nc4ccccc4)cc3C2=O)cc1 | 565 nM (active)
4 | C[C@@H]1CN(CCO)C(=O)c2cc(NC(=O)Nc3ccccc3)ccc2O[C@@H](C)CCCCO[C@H]1CN(C)S(=O)(=O)c1ccc(F)cc1 | 179 nM (active)
5 | C[C@@H]1CN([C@@H](C)CO)C(=O)c2cc(NC(=O)Nc3ccccc3)ccc2O[C@@H](C)CCCCO[C@H]1CN(C)S(=O)(=O)c1cccnc1 | 2830 nM (active)
6 | C[C@@H]1CN([C@@H](C)CO)C(=O)c2cc(NC(=O)Nc3ccccc3)ccc2O[C@@H](C)CCCCO[C@H]1CN(C)S(=O)(=O)c1ccc(C(F)(F)F)cc1 | 896 nM (active)
7 | C[C@@H]1CN(C)C(=O)c2cc(NC(=O)Nc3ccccc3)ccc2O[C@@H](C)CCCCO[C@@H]1CN(C)S(=O)(=O)c1ccc(F)cc1 | 1260 nM (active)
8 | C[C@@H]1CN([C@@H](C)CO)C(=O)c2cc(N)ccc2O[C@@H](C)CCCCO[C@H]1CN(C)S(=O)(=O)c1ccc(F)cc1 | 159 nM (active)
9 | CC(C)NC(=O)Nc1ccc2c(c1)C(=O)N([C@@H](C)CO)C[C@@H](C)[C@H](CN(C)S(=O)(=O)c1ccc(F)cc1)OCCCC[C@H](C)O2 | 634 nM (active)
10 | C[C@@H]1CN([C@@H](C)COC(=O)c2ccccc2)C(=O)c2cc(NC(=O)Nc3ccccc3)ccc2O[C@@H](C)CCCCO[C@H]1CN(C)C(=O)OC(C)(C)C | 400 nM (active)
11 | C[C@@H]1CN([C@@H](C)CO[Si](C)(C)C(C)(C)C)C(=O)c2cc(NC(=O)Nc3ccccc3)ccc2O[C@@H](C)CCCCO[C@H]1CN(C)S(=O)(=O)c1ccc(F)cc1 | 1.1 nM (active)
12 | C[C@@H]1CN([C@@H](C)CO)C(=O)c2cc(NC(=O)Nc3ccccc3)ccc2O[C@@H](C)CCCCO[C@H]1CN(C)Cc1ccc(C(F)(F)F)cc1 | 1000 nM (active)
13 | C=CCOC(=O)N(C)C[C@H]1OCCCC[C@H](C)Oc2ccc(NC(=O)Nc3ccccc3)cc2C(=O)N([C@@H](C)CO[Si](C)(C)C(C)(C)C)C[C@H]1C | 283 nM (active)
14 | C[C@@H]1CN([C@@H](C)COC(=O)c2ccccc2)C(=O)c2cc(NC(=O)Nc3ccccc3)ccc2O[C@@H](C)CCCCO[C@H]1CN(C)S(=O)(=O)c1ccc(F)cc1 | 63.4 nM (active)
15 | C=CCOC(=O)N(C)C[C@@H]1OCCCC[C@H](C)Oc2ccc(NC(=O)Nc3ccccc3)cc2C(=O)N([C@H](C)COC(=O)c2ccccc2)C[C@H]1C | 504 nM (active)
16 | C[C@@H]1CN([C@@H](C)CO)C(=O)c2cc(NC(=O)Nc3ccccc3)ccc2O[C@@H](C)CCCCO[C@H]1CN(C)S(=O)(=O)c1cccc(F)c1 | 10 nM (active)
17 | C[C@@H]1CN([C@@H](C)CO)C(=O)c2cc(NC(=O)Nc3ccccc3)ccc2O[C@@H](C)CCCCO[C@H]1CN(C)S(=O)(=O)c1ccccc1F | 634 nM (active)

Row | SMILES | Potency
18 | Cc1noc(C)c1NC(=O)Nc1ccc2c(c1)C(=O)N(C(C)C)C[C@@H](C)[C@H](CN(C)S(=O)(=O)c1ccc(F)cc1)OCCCC[C@H](C)O2 | 63.4 nM (active) and 1.59 µM (active)
19 | C[C@@H]1CN([C@@H](C)CO)C(=O)c2cc(Nc3nc4ccccc4o3)ccc2O[C@@H](C)CCCCO[C@H]1CN(C)S(=O)(=O)c1ccc(F)cc1 | 1590 nM (active)
20 | C[C@@H]1CN(CCO[Si](C)(C)C(C)(C)C)C(=O)c2cc(NC(=O)Nc3ccccc3)ccc2O[C@@H](C)CCCCO[C@H]1CN(C)S(=O)(=O)c1ccc(F)cc1 | 56.5 nM (active)
21 | C[C@@H]1CN([C@@H](C)COC(=O)C(C)(C)C)C(=O)c2cc(NC(=O)Nc3ccccc3)ccc2O[C@@H](C)CCCCO[C@H]1CN(C)S(=O)(=O)c1ccc(F)cc1 | 11.3 nM (active)
22 | C[C@@H]1CCCCO[C@H](CN(C)C(=O)Nc2ccc(F)cc2)[C@H](C)CN([C@@H](C)CO)C(=O)c2cc(NS(=O)(=O)c3ccccc3)ccc2O1 | 356 nM (active)
23 | C[C@@H]1CN([C@H](C)CO[Si](C)(C)C(C)(C)C)C(=O)c2cc(NC(=O)Nc3ccccc3)ccc2O[C@@H](C)CCCCO[C@H]1CN(C)S(=O)(=O)c1ccc(F)cc1 | 225 nM (active)
24 | C[C@@H]1CN([C@@H](C)CN=[N+]=[N-])C(=O)c2cc(NC(=O)Nc3ccccc3)ccc2O[C@@H](C)CCCCO[C@H]1CN(C)S(=O)(=O)c1ccc(F)cc1 | 3.6 nM (active)
25 | C=CCOC(=O)N(C)C[C@@H]1OCCCC[C@H](C)Oc2ccc(NC(=O)Nc3ccccc3)cc2C(=O)N([C@@H](C)CO)C[C@H]1C | 356 nM (active)
26 | C[C@@H]1CN([C@@H](C)CO)C(=O)c2cc(NC(=O)Nc3ccccc3)ccc2O[C@@H](C)C/C=C\CO[C@H]1CN(C)S(=O)(=O)c1ccc(F)cc1 | 356 nM (active)
27 | COCOC[C@H](C)N1C[C@@H](C)[C@H](CN(C)S(=O)(=O)c2ccc(F)cc2)OCCCC[C@H](C)Oc2ccc(NC(=O)Nc3ccccc3)cc2C1=O | 10 nM (active)
28 | CC(C)N1C[C@@H](C)[C@H](CN(C)S(=O)(=O)c2ccc(F)cc2)OCCCC[C@H](C)Oc2ccc(NC(=O)Nc3ccccc3)cc2C1=O | 17.9 nM (active)
29 | COc1ccc(COCCN2C[C@@H](C)[C@H](CN(C)S(=O)(=O)c3ccc(F)cc3)OCCCC[C@H](C)Oc3ccc(NC(=O)Nc4ccccc4)cc3C2=O)cc1 | 100 nM (active)
30 | C[C@@H]1CN([C@@H](C)CO)C(=O)c2cc(NC(=O)Nc3ccccc3)ccc2O[C@@H](C)CCCCO[C@H]1CN(C)C(=O)OC(C)(C)C | 565 nM (active)
31 | Cc1noc(C)c1NC(=O)Nc1ccc2c(c1)C(=O)N([C@@H](C)CO)C[C@@H](C)[C@H](CN(C)S(=O)(=O)c1ccc(F)cc1)OCCCC[C@H](C)O2 | 126 nM (active)
32 | C[C@@H]1CCCCO[C@@H](CN(C)Cc2ccc(F)cc2)[C@H](C)CN([C@@H](C)CO)C(=O)c2cc(NC(=O)Nc3ccccc3)ccc2O1 | 4000 nM (active)
33 | C[C@@H]1CN([C@@H](C)CO)C(=O)c2cc(NC(=O)Nc3ccccc3)ccc2O[C@@H](C)C/C=C/CO[C@H]1CN(C)S(=O)(=O)c1ccc(F)cc1 | 142 nM (active)
